Compounds with a hit are over-represented: about 4.7% of the library has one in this group of screens.
D1 potentiator – enhances dopamine response at the human D1 receptor; potentiation, % at 10 µM; AID 504651; 0.036% of 360,000 active; P21728; HEK293 TREx D1 cells, calcium flux, dopamine EC20 potentiation; in the data active = potentiation above about 30%
Target sequence (P21728 whole entry, looked up): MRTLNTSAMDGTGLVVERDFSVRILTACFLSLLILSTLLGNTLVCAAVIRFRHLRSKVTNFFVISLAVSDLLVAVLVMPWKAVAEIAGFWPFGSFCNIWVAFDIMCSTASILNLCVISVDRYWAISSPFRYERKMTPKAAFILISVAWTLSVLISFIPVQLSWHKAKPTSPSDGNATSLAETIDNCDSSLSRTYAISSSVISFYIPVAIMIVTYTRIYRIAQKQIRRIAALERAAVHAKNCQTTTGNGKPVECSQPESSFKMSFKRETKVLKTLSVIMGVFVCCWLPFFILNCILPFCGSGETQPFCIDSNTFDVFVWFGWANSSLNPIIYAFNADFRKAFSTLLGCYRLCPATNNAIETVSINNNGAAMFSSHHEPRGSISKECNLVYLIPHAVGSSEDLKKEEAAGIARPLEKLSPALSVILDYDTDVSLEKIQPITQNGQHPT
TRHR agonist-1 – TRH receptor (human) agonism. TRHR cells, calcium flux fluo-8, FDSS agonist mode. activation, % at 2 µM. 0.18% of 360,000 active; in the data active = activation above about 30%
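Read-out: compound-evoked intracellular calcium rise in TRHR cells, fluo-8 dye, kinetic FDSS fluorescence at 1 s/cycle following a 10-cycle baseline. Cells cultured overnight before dye loading (30 min–1.5 h, RT).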
D1 antagonist – blocks dopamine activation of the human D1 receptor | HEK293 TREx D1 cells, calcium flux, dopamine EC80; stronger effect = lower value | activity change, negative = inhibition, % at 10 µM | 3.2% of 360,000 active | P21728; in the data active = activity change below about -30%
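Compound effects on dopamine-evoked calcium signalling were measured in tetracycline-induced HEK293 Trex D1 cells. Dopamine at EC80 followed a 180 s compound pre-read, and fluorescence was tracked kinetically for 180 s more.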
D1 ag – agonists of human D1 dopamine receptor. P21728. HEK293 T-REx D1 cells, calcium flux, agonist mode. activation, % at 2 µM. 1% of 360,000 active; in the data active = activation above about 30%
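Tetracycline-induced HEK293 TREx D1 cells, force-coupled to calcium signalling, were dye-loaded with a no-wash calcium kit. Compound was pin-added after a 10 s baseline. Fluorescence was read kinetically at 1 cycle/s for 180 s, with calcium rises flagged as agonism.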
TRHR enhancer-1 – allosterically enhances the human TRH receptor | P34981 | TRHR cells, fluo-8 calcium fluorescence, EC20 TRH enhancement | enhancement, % at 2 µM | 0.66% of 360,000 active; in the data active = enhancement above about 30%
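Enhancer read-out: after compound pinning and an initial kinetic agonist-mode read, an EC20 of TRH (10 nM final) was injected and fluo-8 calcium signal (Ex 480/Em 530) followed at 1 s/cycle for 100 cycles in TRHR-expressing cells.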
TRHR enhancer-2 – human TRH receptor allosteric enhancement confirmation; activity change, negative = inhibition, % at 46.1 µM; TRH receptor cell assay, enhancer confirmation qHTS; 970 tested, under 10 active; shares compounds with TRHR enhancer-1; AID 493076;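 also: compound effect scored on response to added TRH at EC20 of 10 nM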
TRHR agonist-2 – human TRH receptor agonism confirmation; 8% of 970 active; TRHR-expressing cells, agonist activation read-out; AID 493078; shares compounds with TRHR enhancer-1; Potency, µM (doses to about 46.1 µM), actives largely listed as activators; also: nearly all actives have a fitted effect of over 75% in size
Hits are given with their value; 0 = inactive; ? = inconclusive; - = not tested or not shown. Unless noted, calls follow the shape of the dose curve; as a rule, active = well fitted curve in the direction sought with a large enough effect; inconclusive = small, poorly fitted or top-dose-only effect, or another doubt; inactive = no such curve, though single readings can be large; an effect the other way counts as inactive or inconclusive.

SMILES	D1 potentiator	TRHR agonist-1	D1 antagonist	D1 ag	TRHR enhancer-1	TRHR enhancer-2	TRHR agonist-2
Cc1cccc(NC(=O)Cn2nc(C)c3nn(-c4ccc(Cl)cc4)c(C)c3c2=O)c1C	0	0	0	0	0	-	-
COc1cccc(C)c1NC(=O)C(OC(=O)CNC(=O)c1ccccc1)c1ccccc1 (stereo not drawn)	0	0	0	0	0	-	-
CCc1ccccc1NC(=O)C(=O)NCC(c1cccnc1)N1CCc2ccccc21 (stereo not drawn)	0	0	0	0	0	-	-
COc1ccc(C(=O)N2CCN(Cc3ccccc3C(F)(F)F)CC2)cc1	0	32	0	0	0	0	0
COc1ccccc1NC(=O)CSc1nnc2c3ccccc3n(C)c2n1	0	0	0	0	0	-	-
Cc1ccc(C(=O)CCNc2cccc(Br)c2)o1	0	0	0	0	66	0	0
Cc1cccc(NC(=O)C(Cc2ccccc2)n2cccc2)c1C (stereo not drawn)	0	0	0	0	0	-	-
O=C(Nc1ccncc1)c1ccc(F)cc1	0	0	0	0	0	-	-
CCOC(=O)COc1ccc(CC)cc1C(=O)c1ccn2nc(-c3ccc(Cl)cc3)cc2n1	0	0	0	0	0	-	-
Cc1ccc(NS(=O)(=O)c2ccc(-n3cccn3)cc2)cc1C	0	0	0	0	0	-	-
CCOc1cc(/C=C/C(=O)Nc2ccc(C(=O)NCCN(CC)CC)cc2)ccc1OCC(C)C	0	0	-41	0	42	0	0
NNC(=O)CNC(c1ccccc1)c1cc(Br)ccc1NC(=O)c1ccc(Br)cc1 (stereo not drawn)	0	0	0	0	0	-	-
COc1cnc(-c2ccccc2)nc1Oc1cccc(C)c1	0	0	0	0	59	0	0
CCCCC(=O)N(c1ccc(C(=O)O)cc1)c1nc(-c2ccc(Cl)cc2)c(CC)s1	0	0	0	0	63	0	?
COc1ccccc1N1CCN(Cc2nc3ccccc3[nH]2)CC1	0	0	0	0	50	0	0
CCOC(=O)C1=C(O)/C(=C/c2cc(OC)c(O)c(OC)c2)SC1=Nc1ccc(OC)cc1	0	0	-64	0	0	0	?
Cc1ccc(C)c(NC(=O)C2CCCN(S(=O)(=O)c3c(C)nn(C)c3C)C2)c1 (stereo not drawn)	0	30	0	0	0	0	0
CCN(CC)C(=O)C1c2ccccc2Oc2ccccc21	0	0	0	32	46	0	0
Cc1nn(CC(=O)Nc2ccc3c(c2)nc2n3CCN(C3CCCCC3)C2)c(=O)c2ccccc12	0	0	0	0	46	0	0
COc1cc(S(=O)(=O)N2CCN(Cc3cccs3)CC2)ccc1NC(C)=O	-	0	0	0	0	-	-
CN1CCS/C1=C/C=C1\SC(=S)N(CC(=O)O)C1=O	0	0	0	42	0	0	21µM
CC(C)c1ccc(N2C(=O)C3C4C=CC(CC4)C3C2=O)cc1 (stereo not drawn)	0	0	0	0	0	-	-
O=C(Cn1nnc2ccccc21)C1CC1	0	0	0	0	47	0	0
COc1cc(OC)c(OC)cc1/C=C1\Oc2cc(OS(C)(=O)=O)ccc2C1=O	0	38	0	53	0	0	?
N#C/C(=C/c1ccc(N2CCCCCC2)o1)c1cccc(F)c1	0	0	0	0	0	-	-
SMILES	D1 potentiator	TRHR agonist-1	D1 antagonist	D1 ag	TRHR enhancer-1	TRHR enhancer-2	TRHR agonist-2
O=C(CCCn1c(=S)[nH]c2cc3c(cc2c1=O)OCO3)NCc1ccccc1Cl	0	0	0	0	46	0	0
CCN(CC(=O)NCc1ccc(F)cc1)C(=O)c1ccc(Cl)cc1	0	0	0	0	0	-	-
N#CNC(=Nc1cccc(C(F)(F)F)c1)SCc1ccc(C(=O)O)cc1	0	0	0	0	46	0	0
COc1ccc(CNCC(O)COc2ccc(C)cc2[N+](=O)[O-])cc1 (stereo not drawn)	0	34	0	0	0	0	0
Cn1nnnc1SCC(=O)NNC(=O)c1ccc(F)cc1	0	0	0	0	44	0	0
CCCCn1c(C2CC(=O)N(c3ccc(OCC)cc3)C2)nc2ccccc21 (stereo not drawn)	0	0	0	0	0	-	-
Cc1cccc(NS(=O)(=O)c2ccc3c(c2)CCN3C(=O)C2CCC2)c1	0	0	0	0	0	-	-
